PubChem BioAssay AID488845 (National Center for Advancing Translational Sciences (NCATS), 2010)
Activity calls are given as the source filed them. Calls follow the shape of the dose curve; as a rule, active = well fitted curve in the direction sought with a large enough effect; inactive = no such curve, though single readings can be large or run the other way.

Molecular target: Lysosomal acid glucosylceramidase (Homo sapiens) (UniProt P04062)
Assay: qHTS Assay for Inhibitors and Activators of N370S glucocerebrosidase as a Potential Chaperone Treatment of Gaucher Disease: Primary Screen Confirmation Using LC/MS
Conditions: N370S GC spleen homogenate, 4MU-glucoside, LC/MS detection
Source text: NIH Chemical Genomics Center [NCGC] NIH Molecular Libraries Probe Production Centers Network [MLPCN] MLPCN Grant: MH086442-01 Assay Submitter (PI): Wei Zheng Glucocerebrosidase (GC) catalyzes the hydrolysis of beta-glucocerebroside to glucose and ceramide in lysosomes. Mutations in the glucocerebrosidase gene result in Gaucher disease, an autosomal recessive lysosomal storage disorder. Many of the mutations encountered in patients with Gaucher disease are missense alterations that may cause misfolding, decreased stability and/or mistrafficking of this lysosomal protein. […] These inhibitors include iminosugar analogs and three non-iminosugar inhibitors identified from a previous HTS of 62,000 compounds with the wild type recombinant enzyme. However, the enhancement of enzyme activity by the chaperone action of an enzyme inhibitor must be balanced against the direct inhibition of the enzyme. An enzyme activator could also function as a chaperone by binding to the enzyme and helping to correct its misfolding and mistrafficking. While activators for GC have not yet been identified, they may have better therapeutic potential than inhibitors. Therefore the discovery and development of chemical activators may provide a new strategy for the chaperone therapy. We have optimized a new assay using N370S mutant GC derived from the spleen of a Gaucher patient. […] In addition, the MLPCN compound library has expanded, which increases the chance of finding new and better probes. This assay uses liquid chromatography linked to a mass spectrometer to assess the ability of glucocerebrosidase in the spleen homogenate to cleave either 4-methylumbelliferyl-beta-D-glucopyranoside substrate or a labeled version of the natural substrate, glucosylceramide.
NCGC Assay Protocol Summary: This is a fluorogenic enzyme assay with 4-methylumbelliferyl-beta-D-glucopyranoside as the substrate and N370S glucocerebrosidase from human spleen homogenate as the enzyme preparation. Upon the hydrolysis of this fluorogenic substrate, the resulting product, […] which can be detected by a standard fluorescence plate reader. Data were normalized to the controls for basal activity (without enzyme) and 100% activity (with enzyme). The AC50 values were determined from concentration-response data modeled with the standard Hill equation. Assay buffer: 50 mM citric acid (titrated with potassium phosphate to pH 5.0), 100 mM potassium chloride, 10 mM sodium chloride, 1 mM magnesium chloride, 0.01% Tween-20. […] Compounds were monitored using fluorescence detection with an excitation wavelength of […]. […]

Lysosomal acid glucosylceramidase (Homo sapiens), sequence (P04062 whole entry N409S): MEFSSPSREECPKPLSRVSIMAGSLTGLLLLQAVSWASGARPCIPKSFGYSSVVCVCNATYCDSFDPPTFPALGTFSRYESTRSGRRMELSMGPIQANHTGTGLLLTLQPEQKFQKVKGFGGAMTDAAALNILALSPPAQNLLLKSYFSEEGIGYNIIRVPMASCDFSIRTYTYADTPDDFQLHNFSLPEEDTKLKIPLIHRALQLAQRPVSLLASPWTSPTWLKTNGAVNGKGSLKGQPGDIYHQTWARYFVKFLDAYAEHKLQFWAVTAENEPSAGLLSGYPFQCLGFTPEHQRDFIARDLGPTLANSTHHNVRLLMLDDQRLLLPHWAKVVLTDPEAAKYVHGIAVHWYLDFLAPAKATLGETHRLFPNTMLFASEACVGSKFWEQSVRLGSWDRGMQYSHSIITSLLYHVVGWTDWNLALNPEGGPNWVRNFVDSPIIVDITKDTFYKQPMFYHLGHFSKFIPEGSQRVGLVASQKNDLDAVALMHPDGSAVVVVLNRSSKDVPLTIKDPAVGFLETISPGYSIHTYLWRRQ

Potency, active:
Cc1cc(C)n2ncc(C(=O)Nc3ccc(Br)cc3)c2n1 1190 nM
Cc1cc(C)n2ncc(C(=O)Nc3ccc(C(F)(F)F)cc3)c2n1 1340 nM
C#Cc1ccc(NC(=O)c2cnn3c(C)cc(C)nc23)cc1 3730 nM
O=C(Nc1ccccc1Sc1ccccc1)c1cnn2c1NC(=C1CC1)C=C2C(F)F 3000 nM
